{"source": "PubChem BioAssay AID504329", "about": "(Southern Research Specialized Biocontainment Screening …, 2011)", "note": "Values joined by “and” are separate entries in the source; they are usually repeats but may differ in a detail not shown here. Equal entries are not always repeated. About 1,000 (0.29%) of roughly 340,000 compounds were called active. Cut-off read from the data, not from the text of the source: inconclusive = inhibition above about 27% without an active follow-up result; inactive = below that. Only a sample is shown. Entries with a potency or affinity are not part of this list.", "data": [{"test": "H1N1 influenza NS1A inhibitors, functional cell based assay (AID 504329)", "details": "percent inhibition, at 12.5 µM, active compounds read high", "values": [{"smiles": "CC(C)n1nnnc1SCC(=O)NNC(=O)C1CCCCC1", "inhibition": "-0.25% (inactive)"}, {"smiles": "COC(=O)[C@@H]1C[C@@]2(O)[C@@H](O)[C@@H](O)[C@@H](O)C[C@H]2N1CC1CCCCC1", "inhibition": "-4.19% (inactive)"}, {"smiles": "CCCCn1c(N)c(N(C(=O)CSc2nnnn2-c2ccccc2C)C2CCCC2)c(=O)[nH]c1=O", "inhibition": "-10.4% (inactive)"}, {"smiles": "CC1CC(C)CN(C(=O)COc2ccc([N+](=O)[O-])cc2Cl)C1", "note": "(stereo unspecified)", "inhibition": "0.5% (inactive)"}, {"smiles": "CSCCC(NC(=O)c1ccccc1)C(=O)OCC(=O)Nc1ccc(C)c(Cl)c1", "note": "(stereo unspecified)", "inhibition": "0.6% (inactive)"}, {"smiles": "COc1ccc(OCc2nnc(SCC(N)=O)n2-c2ccccc2OC)cc1", "inhibition": "-0.95% (inactive)"}, {"smiles": "O=[N+]([O-])c1cc(Cl)c(O)c2ncccc12", "inhibition": "-6.45% (inactive)"}, {"smiles": "c1ccc(N2CCN(Cc3ccnc4ccccc34)CC2)cc1", "inhibition": "-0.44% (inactive)"}, {"smiles": "O=S(=O)(c1ccc(Cl)cc1)N1CCN(Cc2ccc(O)c3ncccc23)CC1", "inhibition": "19.8% (inactive)"}, {"smiles": "Oc1ccc2ccccc2c1CN1CCN(c2ccccc2)CC1", "inhibition": "0.87% (inactive)"}, {"smiles": "O=[N+]([O-])c1cc2c(cc1CN1CCN(c3ccccc3)CC1)OCO2", "inhibition": "1.15% (inactive)"}, {"smiles": "Oc1ccc(COCc2ccccc2)c2cccnc12", "inhibition": "22.4% (inactive)"}, {"smiles": "COc1ccc(C2C(C(=O)Nc3cc(C)on3)c3ccccc3C(=O)N2C)cc1", "note": "(stereo unspecified)", "inhibition": "7.42% (inactive)"}, {"smiles": "CCCCNS(=O)(=O)c1cc(-c2nn(C)c(=O)c3ccccc23)ccc1C", "inhibition": "-6.29% (inactive)"}, {"smiles": "CC(=O)N1N=C(c2ccc(Br)cc2)OC12CCCC2", "inhibition": "-0.33% (inactive)"}, {"smiles": "C=CCSc1nc(N)c(C(=O)Nc2ccccc2OC)cc1C(=O)Nc1ccccc1", "inhibition": "6.7% (inactive)"}, {"smiles": "COc1ccccc1NC(=O)c1c(N=Cc2c(O)ccc3ccccc23)cnn1C", "inhibition": "15.2% (inactive)"}, {"smiles": "Cc1cc(OCC(=O)OCC(=O)N2CCc3ccccc3C2)ccc1Cl", "inhibition": "-4.55% (inactive)"}, {"smiles": "Cc1ccc(C2Nc3ccccc3NC3=C2C(=O)CC(C)(C)C3)c(O)c1", "note": "(stereo unspecified)", "inhibition": "-4.27% (inactive)"}, {"smiles": "Cc1ccc(NN=C2C(=O)OC(C)(C)OC2=O)c(C)c1", "inhibition": "-14.3% (inactive)"}, {"smiles": "O=C(c1ccccc1F)N1CCN(C(=O)C(c2ccccc2)c2ccccc2)CC1", "inhibition": "6.85% (inactive)"}, {"smiles": "O=c1ccc(Cl)nn1-c1ccccc1", "inhibition": "-0.77% (inactive)"}, {"smiles": "CSCCC(NC(=O)COc1ccccc1)C(=O)N1CCCCC1", "note": "(stereo unspecified)", "inhibition": "0.87% (inactive)"}, {"smiles": "CC(=O)c1ccc(S(=O)(=O)NCCCC(=O)N(C)Cc2ccc3c(c2)OCO3)cc1", "inhibition": "-23.5% (inactive)"}, {"smiles": "Cc1cc(NC(=O)CC#N)n(-c2nc3ccccc3[nH]2)n1", "inhibition": "-16.5% (inactive)"}, {"smiles": "CCOC(=O)C(=O)Nc1cc(C)nn1-c1nc2ccccc2[nH]1", "inhibition": "11.3% (inactive)"}, {"smiles": "CCCOc1ccc(C(C)=O)cc1CSc1nc(O)cc(=O)[nH]1", "inhibition": "4.86% (inactive)"}, {"smiles": "COc1ccc(C(=O)NCC(=O)N2CCN(C(=O)c3ccco3)CC2)cc1", "inhibition": "-3.4% (inactive)"}, {"smiles": "O=C(COc1c(Br)cc(Br)cc1Br)N/N=C/c1ccco1", "inhibition": "-0.44% (inactive)"}, {"smiles": "CN(C)CCCNc1c2ccccc2nc2ccccc12", "inhibition": "-0.82% (inactive)"}, {"smiles": "CN(C)CCCNC(=O)c1ccccn1", "inhibition": "-2.43% (inactive)"}, {"smiles": "CN(C)CCCNC(=O)c1ccc(-c2ccccc2)cc1", "inhibition": "-6.67% (inactive)"}, {"smiles": "COc1cc(NCc2ccccc2O)c2ncccc2c1", "inhibition": "-8.87% (inactive)"}, {"smiles": "CC(C)C(=O)N1CCC(n2nccc2NC(=O)CCOc2ccccc2)CC1", "inhibition": "0.18% (inactive)"}, {"smiles": "COc1ccc(/C=N/NC(=O)CN2CCS(=O)(=O)CC2)cc1", "inhibition": "-0.94% (inactive)"}, {"smiles": "CCOC(=O)c1[nH]c2c(c1-c1ccccc1)C(=O)CC(c1ccc(OC)c(OC)c1)C2", "note": "(stereo unspecified)", "inhibition": "8.75% (inactive)"}, {"smiles": "O=C(NC(Cc1ccccc1)C(=O)O)/C(=C/c1ccccc1)NC(=O)c1ccc(Br)o1", "note": "(stereo unspecified)", "inhibition": "3.22% (inactive)"}, {"smiles": "CCCCCn1c(=NC(=O)c2cccnc2)c(C#N)cc2c(=O)n3cccc(C)c3nc21", "inhibition": "-3.21% (inactive)"}, {"smiles": "O=C(COC(=O)c1cccc(S(=O)(=O)NCc2ccccc2)c1)c1ccccc1", "inhibition": "3.76% (inactive)"}, {"smiles": "O=C(NCC(c1cccs1)N1CCOCC1)c1ccc(Cl)c(S(=O)(=O)N2CCOCC2)c1", "note": "(stereo unspecified)", "inhibition": "-3.43% (inactive)"}, {"smiles": "CC1CCN(Cc2c(C(=O)N/N=C/c3ccccc3O)nnn2-c2nonc2N)CC1", "inhibition": "-0.06% (inactive)"}, {"smiles": "Nc1nonc1-n1nnc(C(=O)N/N=C/c2ccccc2Br)c1CN1CCCC1", "inhibition": "1.45% (inactive)"}, {"smiles": "O=C(CN1C(=O)c2cccc3cccc1c23)NCC1CCCO1", "note": "(stereo unspecified)", "inhibition": "7.9% (inactive)"}, {"smiles": "Cc1[nH]c(=O)c(C#N)c(C)c1CSc1ncccn1", "inhibition": "-0.63% (inactive)"}, {"smiles": "S=C(Nc1ccccc1)c1ccccn1", "inhibition": "3.81% (inactive)"}, {"smiles": "CN(C)c1ccc(NC(=S)c2ccc3ccccc3n2)cc1", "inhibition": "5.3% (inactive)"}, {"smiles": "Cc1cc(C)c2oc(C(=O)N(Cc3ccccc3)C3CCS(=O)(=O)C3)cc(=O)c2c1", "note": "(stereo unspecified)", "inhibition": "-2.06% (inactive)"}, {"smiles": "CC1(C)S[C@@H]2[C@H](NC(=O)Cc3ccccc3)C(=O)N2[C@H]1C(=O)O", "inhibition": "-10.5% (inactive) and 1.49% (inactive)"}, {"smiles": "CC1(C)SC2c3ccccc3C(=O)N2C1C(=O)O", "note": "(stereo unspecified)", "inhibition": "-0.07% (inactive)"}, {"smiles": "CC(C)C[C@H]1COCCS(=O)(=O)N1Cc1cccc(C(F)(F)F)c1", "inhibition": "-20% (inactive)"}, {"smiles": "O=C(NC1CCCCC1)C1CCN(c2nnnn2-c2ccccc2)CC1", "inhibition": "-1.63% (inactive)"}, {"smiles": "Cc1ccc(SCC(=O)NCc2ccccc2)cc1", "inhibition": "-3.04% (inactive)"}, {"smiles": "Cc1ccccc1NC(=O)N(C(C)C)C(C)C", "inhibition": "-12.5% (inactive)"}, {"smiles": "Nc1c(NC2CCCCC2)c2ccccc2oc1=O", "inhibition": "4.37% (inactive)"}, {"smiles": "O=C(Nc1ccccc1NC(=O)NC1CCCCC1)NC1CCCCC1", "inhibition": "14% (inactive)"}, {"smiles": "Cc1nc(NC(=O)c2cc3c(C)nn(-c4ccccc4)c3s2)sc1C(=O)Nc1ccccc1", "inhibition": "0.17% (inactive)"}, {"smiles": "COc1ccc(N2CC(C(=O)N/N=C/c3ccccc3)CC2=O)cc1", "note": "(stereo unspecified)", "inhibition": "-7.3% (inactive)"}, {"smiles": "COc1ccc2c(c1)c(=O)cc(-c1ccccc1)n2C", "inhibition": "0.17% (inactive)"}, {"smiles": "CN(C)c1ccc(-c2n(C)c3ccccc3[n+]2C)cc1", "inhibition": "28.5% (inactive)"}, {"smiles": "CN(c1ccc(Cl)cc1)c1cc(=O)n(C)c2ccccc12", "inhibition": "3.91% (inactive)"}, {"smiles": "CN(C)c1ccc(/C=N/c2cc(-c3ccccc3)nn2-c2ccccc2)cc1", "inhibition": "-1.42% (inactive)"}, {"smiles": "COc1ccc(-c2cc(-c3ccccc3)[n+](C)c(-c3ccccc3)c2)cc1", "inhibition": "-1.4% (inactive)"}, {"smiles": "C[n+]1c(-c2ccccc2)cc2c(=Cc3ccccc3)c3ccccc3n21", "inhibition": "-16.8% (inactive)"}, {"smiles": "CCCCC1(C)OC(=O)C(=Cc2ccc(N(C)C)cc2)C(=O)O1", "note": "(stereo unspecified)", "inhibition": "0.99% (inactive)"}, {"smiles": "CN(C)c1ccc(/C=C2\\SC(=O)N(CC(O)Cn3c4ccccc4c4ccccc43)C2=O)cc1", "note": "(stereo unspecified)", "inhibition": "-1.11% (inactive)"}, {"smiles": "CC(C)(C)CN1CCNC[C@H]1Cc1cccc2ccccc12", "inhibition": "4.41% (inactive)"}, {"smiles": "CNCC(O)c1cc(OCc2ccccc2)c(OCc2ccccc2)cc1F", "note": "(stereo unspecified)", "inhibition": "2.8% (inactive)"}, {"smiles": "Cc1cc(Nc2cccc(F)c2)n2c(n1)nc1ccccc12", "inhibition": "-4.78% (inactive)"}, {"smiles": "CC(Sc1nnc(C2CC2)n1C1CC1)C(=O)c1ccc(F)cc1", "note": "(stereo unspecified)", "inhibition": "-11.2% (inactive)"}, {"smiles": "Clc1cccc(Cl)c1CSc1nnc([C@@H]2CCCN2)o1", "inhibition": "-1.85% (inactive)"}, {"smiles": "CC(=O)N1CCN(C(=O)COC(=O)CNC(=O)c2ccccc2C)CC1", "inhibition": "-1.13% (inactive)"}, {"smiles": "Cc1ccc(CNCC(O)(c2ccccc2)c2ccc(Cl)cc2)cc1", "note": "(stereo unspecified)", "inhibition": "6.37% (inactive)"}, {"smiles": "Cn1c(SCC(=O)N2CCCC2=O)nnc1-c1ccccc1F", "inhibition": "6.14% (inactive)"}, {"smiles": "CN(C)c1ccc(C=c2c3ccccc3n3c2c2ccccc2[n+]3C)cc1", "inhibition": "21% (inactive)"}, {"smiles": "C[n+]1c(-c2ccccc2)cc(-c2ccc(O)cc2)cc1-c1ccccc1", "inhibition": "-0.313% (inactive)"}, {"smiles": "CCOC(=O)c1cc2c(C)n(-c3ccc(N(C)C)cc3)c(C)c2cc(C(=O)OCC)c1=O", "inhibition": "-3.74% (inactive)"}, {"smiles": "COc1ccc(C(=O)c2ccc(N(C)C)cc2)c2ccccc12", "inhibition": "11.2% (inactive)"}, {"smiles": "CCOC(=O)c1cccc(NC(=O)c2ccc(N(C)C)cc2)c1", "inhibition": "5.77% (inactive)"}, {"smiles": "CN(C)c1ccc(/C=C/c2nc3ccccc3c(=O)n2-c2ccc(C(=O)O)cc2)cc1", "inhibition": "-25.3% (inactive)"}, {"smiles": "CN(C)c1ccc(/C=C2\\CCCc3c2nc2ccccc2c3C(=O)O)cc1", "inhibition": "2.2% (inactive)"}, {"smiles": "COc1cc(C=c2c3ccccc3n3c2cc(-c2ccccc2)[n+]3C)cc(OC)c1OC", "inhibition": "6.14% (inactive)"}, {"smiles": "COc1ccc(C)cc1NS(=O)(=O)c1ccc2c(c1)N(C)CCO2", "inhibition": "3.31% (inactive)"}, {"smiles": "COC(=O)C1CN(C(=O)c2ccc(OC(F)F)cc2)c2ccccc2O1", "note": "(stereo unspecified)", "inhibition": "8.47% (inactive)"}, {"smiles": "CN(CC(=O)Nc1ccccc1Cl)CC(=O)N1CCc2ccccc21", "inhibition": "-8.6% (inactive)"}, {"smiles": "CCOc1ccc(CC(=O)Nc2nccs2)cc1OCC", "inhibition": "-1.94% (inactive)"}, {"smiles": "C=CCNc1nc(N)c([N+](=O)[O-])c(Nc2cccc(Cl)c2)n1", "inhibition": "3.17% (inactive)"}, {"smiles": "CC(C)=CC(=O)Nc1nnc(-c2ccccc2C)s1", "inhibition": "-8.76% (inactive)"}, {"smiles": "O=C(CNCc1ccc(Cl)cc1)N1CCc2ccccc2C1", "inhibition": "-2.57% (inactive)"}, {"smiles": "O=C(CNCc1cccc(Cl)c1)N1CCc2ccccc2C1", "inhibition": "-4.83% (inactive)"}, {"smiles": "COc1cc(/C=N/Nc2nc3ccccc3o2)cc(OC)c1O", "inhibition": "1.3% (inactive)"}, {"smiles": "CN(C)c1ccc(/C=N/Nc2nc3ccccc3o2)cc1", "inhibition": "-0.4% (inactive)"}, {"smiles": "C/C(=N\\Nc1nc2ccccc2s1)c1cccs1", "inhibition": "-10% (inactive)"}, {"smiles": "CC(=NNc1nc2ccccc2s1)c1ccncn1", "inhibition": "6.3% (inactive)"}, {"smiles": "Oc1ccccc1/C=N/Nc1nc2ccccc2o1", "inhibition": "12% (inactive)"}, {"smiles": "Cc1ccnc(Nc2nc3ccccc3o2)n1", "inhibition": "-3.68% (inactive)"}, {"smiles": "CCCN1CCC(N(C)CCc2ccc(OC)c(OC)c2)CC1", "inhibition": "-5.4% (inactive)"}]}]}
